PubChem BioAssay (NCI)
This is part of a sample that, as a whole, favours compounds with a hit. Of some 83,000 tested, about 20% had one in any assay.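 Negative percent growth values reflect cell death: -40 means 40% of the cells present at the start died, and -100 means all died.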 Active and inactive are the calls of the source. How the source made its calls: active means growth percent below 10; inactive means the rest.

Columns and labels:
Test in all cases: NCI-60 one-dose screen, 48 h (100 = growth as untreated, 0 = no growth, -100 = all killed)
Settings in all cases: 10 µM
[1] = system: SN12C renal
[2] = system: UO-31 renal
[3] = system: TK-10 renal
[4] = system: ACHN renal
[5] = system: CAKI-1 renal
[6] = system: A498 renal
[7] = system: CCRF-CEM leukemia
[8] = system: MOLT-4 leukemia
[9] = system: SR leukemia

Measured: growth

C#Cc1ccc(-n2c(/C=C/c3ccc(O)cc3)nc3ncccc3c2=O)cc1
active: [6] -1.24%
inactive: [1] 75.9% | [2] 34.3% | [3] 93.7% | [4] 49.8% | [5] 55.9% | [7] 85.7% | [8] 101% | [9] 18.1%

C#Cc1ccc(-n2c(/C=C/c3ccc4ccccc4c3)nc3ncccc3c2=O)cc1
inactive: [1] 28.9% | [2] 13.7% | [3] 21.4% | [4] 23.1% | [5] 13%
active: [6] -2.88% | [7] 2.66% | [8] 4.88% | [9] 4.43%

Nc1ccc2c(c1)C1(CCC2)NC(=O)NC1=O (stereo not given)
inactive: [1] 97.3% | [2] 93.3% | [3] 109% | [4] 101% | [5] 95.7% | [6] 101% | [7] 96.9% | [8] 98.8% | [9] 89.7%

O=S(=O)(NCCCNc1nccc(-c2c(-c3ccc(F)cc3)nc3sccn23)n1)c1ccc(F)cc1
active: [2] 3.14%
inactive: [1] 52.3% | [3] 38.3% | [4] 30.8% | [5] 29.9% | [6] 56.3% | [7] 17.5% | [8] 22.6% | [9] 25.5%

CCCCCCCNc1nc(C=O)ncc1-c1ccc(C(F)(F)F)cc1
inactive: [1] 101% | [2] 63.1% | [3] 97% | [4] 104% | [5] 98.4% | [6] 86.2% | [7] 83.9% | [8] 86.5%
active: [9] -2.53%

O=S(=O)(NCCNc1nccc(-c2c(-c3ccc(F)cc3)nc3sccn23)n1)c1ccc2ccccc2c1
inactive: [1] 80.7% | [2] 43.4% | [3] 83.7% | [4] 56.6% | [5] 68.5% | [6] 79.5% | [7] 61.7% | [8] 54% | [9] 46.6%

Cc1cc(=O)[nH]c(N/N=C/c2ccccc2O)n1
inactive: [1] 86.2% | [2] 43.6% | [3] 97.3% | [4] 59.8% | [5] 82.3% | [6] 108% | [7] 35% | [8] 67.3% | [9] 26.8%

COc1ccc(-c2nc(-c3nc4ccc(Cl)cc4[nH]3)c3ccccn23)cc1
active: [2] -24.8% | [3] -12.1% | [4] 0.296% | [5] -13% | [6] -3.43%
inactive: [1] 52.7% | [7] 82.7% | [8] 74.4% | [9] 40.3%

CCN1CCCC1CNC(=O)c1ncc(-c2ccc(C(F)(F)F)cc2)c(NC2CCCCCC2)n1 (stereo not given)
inactive: [1] 86.7% | [2] 45% | [3] 74.1% | [4] 93.5% | [5] 83% | [6] 58.3% | [7] 63.3% | [8] 66.3%
active: [9] -16.6%

COc1ccc(Cl)cc1-n1nnc(-c2nc3ccccc3[nH]2)c1N
inactive: [1] 94.3% | [2] 71.9% | [3] 85.9% | [4] 51.4% | [5] 67.7% | [6] 89.3% | [7] 104% | [8] 98.5% | [9] 71.8%

FC(F)(F)c1ccc2nc(-c3nc(-c4ccccc4)n4ccccc34)[nH]c2c1
inactive: [1] 53% | [2] 80.9% | [3] 94.2% | [4] 81.1% | [5] 99.9% | [6] 107% | [7] 52% | [8] 47.8% | [9] 19.6%

COc1cc(NC(=O)c2sc3nc4c(cc3c2N)C(O)CCC4)cc(OC)c1 (stereo not given)
inactive: [1] 93.5% | [2] 85.1% | [3] 102% | [4] 100% | [5] 90.4% | [6] 55.2% | [7] 68.7% | [8] 63.1% | [9] 16.8%

Cc1cccc(C)c1NC(=O)c1sc2nc3c(cc2c1N)C(=O)CCC3
active: [6] -8.11%
inactive: [1] 90.1% | [2] 79.5% | [3] 88.7% | [4] 89.6% | [5] 52% | [7] 66.5% | [8] 96.2% | [9] 69.1%

COc1ccc(-c2nsc3c2NC(=O)CC3c2ccc(F)cc2)cc1 (stereo not given)
inactive: [1] 51.6% | [2] 48.7% | [3] 38.5% | [4] 47.1% | [5] 24.3% | [6] 53.8% | [7] 45.3% | [8] 21.7%
active: [9] 3.34%

O=c1oc2cc(OS(=O)(=O)c3ccccc3)ccc2c2c1CCCCC2
active: [9] 7%
inactive: [1] 61.4% | [2] 59.4% | [3] 67.9% | [4] 82.2% | [5] 73.9% | [6] 48.9% | [7] 37.2% | [8] 31.4%

CCC(=O)N1C/C(=C/c2ccc(OC)cc2)C(=O)/C(=C/c2ccc(OC)cc2)C1
active: [2] -7.25% | [7] -5.27% | [9] -11%
inactive: [1] 27.4% | [3] 70.3% | [4] 28.4% | [5] 13.1% | [6] 83.5% | [8] 11%

O=C(Nc1ccc(OS(=O)(=O)c2ccccc2)cc1)C12CC3CC(CC(C3)C1)C2
inactive: [1] 63.5% | [2] 44.6% | [3] 68.6% | [4] 78.5% | [5] 54.7% | [6] 14.4% | [7] 40.2% | [8] 39.5% | [9] 11.2%

N#CCCN1C/C(=C/c2ccc(Cl)cc2)C(=O)/C(=C/c2ccc(Cl)cc2)C1
active: [1] -74.8% | [2] -95.5% | [3] -40.9% | [4] -70.7% | [5] -9.22% | [6] -68.4% | [7] -3.01% | [8] -11.7% | [9] -17.5%

Cc1cccc2c1O/C(=C\c1ccc([N+](=O)[O-])o1)C2=O
active: [1] -17.5% | [2] -62.6% | [3] -88.2% | [4] -81.9% | [5] -3% | [7] -26.4% | [8] -14.7% | [9] 2.46%
inactive: [6] 49%

Cc1c(Cl)cccc1NC(=O)c1sc2nc3c(cc2c1N)C(=O)CCC3
inactive: [1] 30.8% | [2] 33.3% | [3] 74.3% | [4] 39.4% | [5] 23.9%
active: [6] -19% | [7] 7.08% | [8] 6.7% | [9] 2.96%

COc1cccc(NC(=O)c2sc3nc4c(cc3c2N)C(O)CCC4)c1 (stereo not given)
active: [6] -7.35% | [8] 6.41% | [9] 0.382%
inactive: [1] 30.3% | [2] 40.3% | [3] 79.8% | [4] 42% | [5] 34.4% | [7] 11.2%

C#Cc1ccc(-n2c(/C=C/c3ccc(Cl)c(F)c3)nc3ncccc3c2=O)cc1
active: [1] -4.94% | [2] -82.5% | [3] -44.6% | [4] 0.478% | [5] -14.2% | [6] -39% | [7] 1.54% | [8] -18.6% | [9] -25.2%

Cc1ccc(C(=O)N2C/C(=C/c3ccc(F)cc3)C(=O)/C(=C/c3ccc(F)cc3)C2)cc1
inactive: [1] 92.4% | [2] 64.3% | [3] 102% | [4] 103% | [5] 81.3% | [6] 93.5% | [7] 63.1% | [8] 71.6% | [9] 20.4%

CCOC1(OCC)OC(c2ccccc2)=C(C#N)C(/C=C\c2ccccc2)C1(OCC)OCC (stereo not given)
inactive: [1] 81.3% | [2] 74% | [3] 97.1% | [4] 83.5% | [5] 84.8% | [6] 83.7% | [7] 79.1% | [8] 81.7% | [9] 52.8%

COc1cc(NC(=O)CCSc2nc3ccc(C)cc3c(=O)n2Cc2ccccc2)cc(OC)c1OC
inactive: [1] 89.5% | [2] 71.2% | [3] 96.1% | [4] 53.3% | [5] 65.1% | [6] 77.6% | [7] 105% | [8] 103% | [9] 95.3%

O=C1/C(=C\c2ccc(F)cc2)CN(C(=O)c2ccccc2)C/C1=C\c1ccc(F)cc1
inactive: [1] 14.1% | [2] 38.7% | [3] 79.7% | [4] 24.3% | [5] 21.3% | [6] 52.3%
active: [7] -12.6% | [8] 4.36% | [9] -15.1%

Nc1c(C(=O)Nc2cccc(Br)c2)sc2nc3c(cc12)C(O)CCC3 (stereo not given)
active: [6] -8.73% | [9] 3.95%
inactive: [1] 37.3% | [2] 31.9% | [3] 56.7% | [4] 51.4% | [5] 25.6% | [7] 12.2% | [8] 14%

Fc1ccc2nc(-c3nc(-c4ccccc4)n4ccccc34)[nH]c2c1
inactive: [1] 16.9% | [4] 10.1% | [7] 53.3% | [8] 39.8% | [9] 38%
active: [2] -32.9% | [3] -30.2% | [5] -0.279% | [6] -16.8%

Cn1c(N)c(N=Nc2ccc(S(=O)(=O)Nc3nccs3)cc2)c(=O)n(C)c1=O
inactive: [1] 97% | [2] 68.6% | [3] 98.7% | [4] 102% | [5] 95.4% | [6] 96.9% | [7] 95.8% | [8] 92.6% | [9] 95.2%

COc1ccc(C2=Nc3c(C)nn(-c4ccccc4)c3NC(c3ccc(Oc4ccnc5cc(Cl)ccc45)c(OC)c3)C2)cc1 (stereo not given)
active: [9] -0.699%
inactive: [1] 72.5% | [2] 53% | [3] 129% | [4] 76.4% | [5] 70.8% | [6] 54.2% | [7] 71.2% | [8] 51.4%
